Sampled rows, rich in hits. Any-hit rate of the full collection: about 11%.
HP1b binding inh – HTS for Inhibitors of HP1-beta Chromodomain Interactions with Methylated Histone Tails; hit rate 0.56% among 390,000; AlphaScreen HP1-beta / biotin-H3K9me3 peptide binding; Potency, µM (doses to about 114 µM), for the others: at the top dose activity change, negative = inhibition, hits mostly inhibitors; Chromobox protein homolog 1 (Homo sapiens), P83916; further: nearly all actives have a fitted effect of over 70% in size
Target sequence (P83916 whole entry, looked up): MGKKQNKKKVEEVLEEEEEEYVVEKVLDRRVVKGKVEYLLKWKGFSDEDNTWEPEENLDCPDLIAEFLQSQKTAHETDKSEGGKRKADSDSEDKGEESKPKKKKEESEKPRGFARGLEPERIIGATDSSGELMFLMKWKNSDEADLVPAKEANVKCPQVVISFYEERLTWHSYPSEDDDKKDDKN
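Compound inhibition of the preformed complex between 50 nM HP1-beta and 50 nM biotinylated H3K9me3 peptide was read by AlphaScreen. Buffer was PBS pH 7.4 with 0.01% Tween-20. Incubations ran 30 min at room temperature, with 10 ug/mL donor/acceptor beads.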
L3MBTL1 inh – qHTS Assay for the Inhibitors of L3MBTL1 | Lethal(3)malignant brain tumor-like protein 1 (Homo sapiens), Q9Y468 | AlphaScreen L3MBTL1–H3K9me1 peptide binding | Potency, µM (titrated, usually from 57.1 µM), inactives show at the highest dose activity, negative = inhibition, usual class: inhibitors | hit rate 0.66% among 230,000; further: on the % scale 0 is the no-effect control and ±100 the full control effect; nearly all actives have a fitted effect of over 60% in size
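Displacement of a biotinylated histone H3(1-15) peptide monomethylated at Lys9 (75 nM) from L3MBTL1 (50 nM) was measured by AlphaScreen after a 30 min room-temperature compound incubation; cefsulodin titration served as intraplate control.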
G9a block – qHTS Assay for Inhibitors of Histone Lysine Methyltransferase G9a; Histone-lysine N-methyltransferase EHMT2 (Homo sapiens), Q96KQ7; G9a H3K9 monomethylation, AlphaScreen, 2 h; Potency, µM (doses to about 102 µM), inactives show top-dose activity, negative = inhibition, most hits filed as inhibitors; hit rate 8.8% among 350,000; further: on the % scale 0 is the no-effect control and ±100 the full control effect; nearly all actives have a fitted effect of over 75% in size
Target sequence (Q96KQ7 913-1193 limits assumed): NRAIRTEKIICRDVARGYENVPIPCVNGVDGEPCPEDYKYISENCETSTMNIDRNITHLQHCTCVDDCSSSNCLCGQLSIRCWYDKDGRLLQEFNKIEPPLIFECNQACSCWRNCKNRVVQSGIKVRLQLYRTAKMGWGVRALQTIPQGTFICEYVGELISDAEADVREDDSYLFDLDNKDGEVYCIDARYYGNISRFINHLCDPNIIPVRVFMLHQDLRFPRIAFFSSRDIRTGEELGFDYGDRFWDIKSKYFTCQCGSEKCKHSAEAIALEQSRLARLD
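Quantitative HTS format: methyltransferase activity on a biotin-tagged H3K9 peptide is measured by AlphaScreen, using a rabbit anti-monomethyl-H3K9 antibody with streptavidin donor and anti-IgG acceptor beads. Final levels are 20 nM enzyme, 500 nM peptide, 20 uM SAM; 2 h RT.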
BAZ2B block – qHTS Assay for Inhibitors of BAZ2B; AlphaScreen BAZ2B-H3K14Ac peptide displacement; Bromodomain adjacent to zinc finger domain protein 2B (Homo sapiens), Q9UIF8; hit rate 4.4% among 360,000; Potency, µM (highest dose often 114 µM), without a hit: at the highest dose activity change, negative = inhibition, usual class: inhibitors; further: on the % scale 0 is the no-effect control and ±100 the full control effect; nearly all actives have a fitted effect of over 60% in size
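Protein-peptide AlphaScreen: BAZ2B 50 nM, b-H3K14Ac 50 nM, 1x PBS pH 7.4 + 0.01% Tween-20. Preincubation 30 min RT; cpd 30 min RT (top 110 uM); beads 20 min RT, light-protected.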
JMJD2A Tudor inh – qHTS Assay for Inhibitors of JMJD2A-Tudor Domain; Lysine-specific demethylase 4A (Homo sapiens), O75164; AlphaScreen JMJD2A-Tudor / H3K4me3 peptide binding; Potency, µM (doses to about 114 µM), for the others: at the top dose activity change, negative = inhibition, most hits filed as inhibitors; hit rate 4.4% among 390,000; AID 504339, 2011; further: on the % scale 0 is the no-effect control and ±100 the full control effect; nearly all actives have a fitted effect of over 50% in size
Active calls of the source: *; ? = inconclusive; . = no result given; [ ] = remark or other dose. The call rests on the fitted dose curve; in most records, active means well fitted inhibition curve with a large enough effect; inconclusive means small, poorly fitted or top-dose-only effect; inactive means no such curve, though single readings can be large or run the other way. Potency means the concentration at half of the fitted maximal effect.

SMILES	HP1b binding inh	L3MBTL1 inh	G9a block	BAZ2B block	JMJD2A Tudor inh
O=c1c(-c2cccc(F)c2)nc2cncnc2n1-c1ccccc1	.	.	-6%[12.7 µM]	.	.
CCOc1cccc(NC(=O)/C(C#N)=C\c2cccnc2)c1	26%	-4%	71µM*	?	-6%
COc1cccc(C(=O)Nc2nc3nc(C)c(C)c(=O)n3[nH]2)c1	19%	.	?	?	89µM*
COc1ccccc1NC(=O)c1cc2c([nH]c1=O)CC(C)(C)CC2=O	11%	.	9%[59 µM]	4%	-13%
COCCCN=C(c1ccco1)n1c(=S)nc(-c2ccco2)n(CCCOC)c1=S	22µM*	?	7.9µM*	?	56µM*
CCOc1ccc(N)c(SSc2cc(OCC)ccc2N)c1	18µM*	.	0.56µM*	32µM*	13µM*
COc1cc(F)c(S(=O)(=O)N2CCN(S(=O)(=O)c3ccco3)CC2)c(F)c1	.	.	.	.	-20%
COc1ccc(OC)c(NC2c3ccccc3C(=O)N2Cc2ccc3c(c2)OCO3)c1 (stereo unspecified)	?	.	32µM*	35µM*	45µM*
CCOC(=O)CNC(=O)c1cc2c(=O)oc3ccccc3c2s1	26%	.	15%[59 µM]	11%	13%
CCc1ccc(NC(=O)c2noc3c2CCC3)cc1	-16%	.	20%[12.7 µM]	50µM*	56µM*
COc1ccccc1CNc1ncnc2ccc(-c3cccc(C#N)c3)cc12	.	.	-38%[0.501 µM]	.	.
CCc1ccccc1NC(=O)c1nc2nc(C)cc(C(F)F)n2n1	28%	.	11%[59 µM]	-1%	2%
O=C(CCS(=O)(=O)c1ccccc1)Nc1ccc(Cl)cn1	?	.	45µM*	?	-20%
S=C(NCc1ccccc1)Nc1cccc2cnccc12	-10%	.	22µM*	-23%	-11%
O=C(CNC1CCCCCC1)Nc1ccc(N2CCCC2)cc1	.	-22%	28µM*	?	.
COc1cc(/C=C2\SC(=O)N(c3ccc(Cl)cc3)C2=O)cc([N+](=O)[O-])c1O	?	?	7.9µM*	7.1µM*	7.9µM*
Cc1ccc(NC(=O)CCNS(=O)(=O)c2ccccc2F)cc1S(=O)(=O)N1CCOCC1	32%	-11%	-21%	-2%	-17%
Cc1nn(-c2ccccc2)c(N)c1Sc1cccc([N+](=O)[O-])c1	-21%	-7%	?	?	56µM*
Cc1ccccc1CCNC(=O)c1ccc2c(c1)nc1n2CCCCC1	23%[57 µM]	.	0%[59 µM]	?	3%
O=C1Nc2cc(C(F)(F)F)ccc2N2CCCCC12 (stereo unspecified)	49%	.	50µM*	-14%	0%
CC(C)c1ccc(CN(C)CC(O)c2ccccc2)cc1 (stereo unspecified)	15%	.	?	89µM*	-17%
Cc1c(/C=N/Nc2nc3ccccc3[nH]2)c2ccccc2n1C	50µM*	.	.	18µM*	32µM*
OCCCN1CCN(CCCOc2ccccc2-c2ccccc2)CC1	33%	-11%	-4%[59 µM]	-11%	-15%
O=C(Nc1ccc(-c2nc3cc(NC(=O)c4ccc(F)cc4)ccc3o2)cc1)c1ccc(F)cc1	-11%	.	6%[59 µM]	8%	-25%
CCC(C(=O)Nc1cc(OC)ccc1OC)n1c(C)c2cnn(-c3ccccc3)c(=O)c2c1C (stereo unspecified)	-14%	.	-41%[59 µM]	?	?
SMILES	HP1b binding inh	L3MBTL1 inh	G9a block	BAZ2B block	JMJD2A Tudor inh
CCC(=O)N1CCc2cc(S(=O)(=O)NCCC(=O)NCc3ccc(C)cc3)ccc21	21%	.	8%[59 µM]	.	-11%
COc1ccccc1-c1cc(N)n(S(=O)(=O)c2cccc3nsnc23)n1	-41%	.	50µM*	?	?
Fc1ccccc1N1CCN(c2c3c(nc4nncn24)CCC3)CC1	31%	.	7%[59 µM]	-15%	-8%
CCCC(=O)NC(c1ccccc1OC)c1ccc2cccnc2c1O (stereo unspecified)	-11%	?	-4%	25µM*	56µM*
COc1ccccc1NC(=O)C1=C(C)Nc2nc(SCc3ccc(Cl)cc3)nn2C1c1ccccc1Cl (stereo unspecified)	24%	.	-3%[59 µM]	-2%	-13%
COc1ccc(S(=O)(=O)Nc2cccc(-c3ccc4nncn4n3)c2)cc1	28%	-12%	-38%	-3%	-15%
CCOc1ccc(C(=O)NCc2ccco2)cc1Cl	31%	-19%	-27%	-39%	-19%
CSc1ncc(Cl)c(C(=O)N(Cc2ccc(C(C)C)cc2)C2CCS(=O)(=O)C2)n1 (stereo unspecified)	15%	.	-24%[59 µM]	-10%	-26%
Cc1nc(N)nc2c1CCCC2	24%	.	4%[59 µM]	-4%	-6%
COc1ccc(C2NCCc3c2[nH]c2ccccc32)cc1CN1CCc2cc(OC)c(OC)cc2C1C (stereo unspecified)	4%	.	45µM*	?	-24%[11.4 µM]
COc1cc(OC)c2c(-c3ccccc3)cc(=O)oc2c1C(CCN1CCOCC1)c1ccc(N(C)C)cc1 (stereo unspecified)	18µM*	?	14µM*	.	14µM*
C=CCn1c(C)cc(C(=O)CSc2nc(N)cc(N)n2)c1C	7%	6%	32µM*	?	-31%
COc1cc(Br)c(C2CC(=O)Nc3cc4c(cc32)OCCO4)cc1OC (stereo unspecified)	-9%	.	?	?	?
Cn1c(Cc2ccccc2)n[nH]c1=S	36%	0%	10µM*	5%	28µM*
CCOc1ccc(Oc2ccccc2NC(=O)CSCC(=O)Nc2cc(C)on2)cc1	19%	-3%	-29%	-7%	-2%
COCc1c(Br)c(C)nc(OCC(=O)N/N=C/c2ccc(C)o2)c1C#N	33%	-8%	-33%	-13%	-8%
Cc1nnc(NC(=O)CSc2nc(N)c(NC(=O)c3cccs3)c(=O)[nH]2)s1	27%	.	?	-23%	-1%
COCCCNC1=C(Cl)C(=O)c2ccccc2C1=O	?	-16%	40µM*	35µM*	?
COC(=O)/C=c1/s/c(=C(\C#N)C(=O)NCc2ccco2)n(-c2ccccc2)c1=O	12%	-8%	45µM*	-7%	-6%
COc1ccccc1-c1nnc(C2CCN(S(=O)(=O)c3ccccc3)CC2)o1	46%	.	?	-14%	-8%
C[C@@H](O)C1NC(=O)[C@H](CCCCN)NC(=O)c2cc([N+](=O)[O-])cc(I)c2NCCC[C@@H](C(N)=O)NC1=O (stereo partly specified)	27%	0%	50µM*	-32%	-25%
